The list is not random: actives were taken first. Their share in the collection is about 2.3%.
Bim-Mcl-1 – inhibitors of Bim-Mcl-1 interaction, human | Q07820 | Bead-based flow cytometry, Bim peptide-Mcl-1 binding | inhibition, % at 10 µM | actives 0.1% (n = 190,000); in the data active = inhibition above about 40%;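 note: 0% = no compound tracer wells and 100% = peptide blocker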
GLD-1 TGE inh – GLD-1-TGE RNA interaction inhibition (C. elegans). Q17339. purified GLD-1 + fluorescein TGE RNA, fluorescence polarization. inhibition, % at 5.96 µM. actives 0.44% (n = 320,000). AID 2280;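 active = percent inhibition above a per-plate cutoff, the plate mean of test compounds plus 3 SD, cut at about 30% in these data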;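 note: 0% = DMSO wells with GLD-1 and probe and 100% = wells lacking GLD-1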
Target sequence (Q17339 whole entry, looked up): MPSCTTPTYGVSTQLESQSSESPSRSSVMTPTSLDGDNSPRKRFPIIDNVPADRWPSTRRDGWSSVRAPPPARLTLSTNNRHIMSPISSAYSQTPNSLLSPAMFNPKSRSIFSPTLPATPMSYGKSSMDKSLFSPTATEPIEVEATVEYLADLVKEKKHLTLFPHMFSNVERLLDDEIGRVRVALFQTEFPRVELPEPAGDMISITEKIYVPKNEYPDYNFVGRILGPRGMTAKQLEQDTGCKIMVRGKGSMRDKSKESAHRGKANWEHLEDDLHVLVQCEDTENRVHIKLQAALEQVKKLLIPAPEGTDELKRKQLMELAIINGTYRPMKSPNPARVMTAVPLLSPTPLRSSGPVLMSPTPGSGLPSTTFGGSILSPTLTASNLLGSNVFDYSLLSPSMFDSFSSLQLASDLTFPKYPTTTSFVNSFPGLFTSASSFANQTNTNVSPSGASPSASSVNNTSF
Mcl1-Noxa inh – Mcl-1/Noxa interaction inhibition. inhibition, % at 21.7 µM. actives 1.5% (n = 220,000). AID 1022. Q07820. TR-FRET Mcl-1/Noxa peptide binding, 2 h;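 active = compounds that cut the protein-peptide binding signal by more than 50% relative to plate controls in a single-dose test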;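 note: His-tagged Mcl-1 with rhodamine Noxa BH3 peptide and terbium anti-His antibody; 0% = Mcl-1 plus Noxa peptide wells and 100% = peptide-only wells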
Mcl1-Bid inh – disrupts binding of human Mcl-1 to Bid peptide; TR-FRET Mcl-1/Bid-Dy647 peptide binding, 1536-well; inhibition, % at 21.7 µM; actives 0.97% (n = 220,000); AID 1021;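 active = compounds that cut the binding signal by more than half at the single screening dose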;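 note: His-tagged Mcl-1 with europium anti-His antibody binding Bid BH3 peptide; 0% = Mcl-1 plus peptide wells and 100% = peptide-only wells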
MCL1 BIM primary – inhibitors of human MCL1 binding to BIM-BH3 peptide | GST-MCL1 / FITC-Bim-BH3 fluorescence polarization | actives 0.68% (n = 320,000) | inhibition, % at 10.9 µM | AID 2057 | Q07820;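 active = inhibition above the mean inhibition of all tested compounds plus 3 SD, set per campaign, cut at about 40% in these data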;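 note: 0% = DMSO wells and 100% = unlabeled Bim-BH3 peptide control; higher means more loss of mP so more displacement of Bim peptide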
Bcl-xL primary – blocks human Bcl-xL binding to Bim BH3 peptide. AID 2129. inhibition, % at 10.9 µM. GST-Bcl-xL / FITC-Bim BH3 peptide fluorescence polarization. actives 0.7% (n = 320,000);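 active = inhibition above the mean of all tested compounds plus 3 SD, cutoff set per campaign, cut at about 30% in these data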;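 note: 0% = DMSO wells and 100% = unlabeled Bim-BH3 peptide competitor; inhibitors lower millipolarization by displacing the labeled peptide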
Target sequence (Q07817 whole entry, looked up): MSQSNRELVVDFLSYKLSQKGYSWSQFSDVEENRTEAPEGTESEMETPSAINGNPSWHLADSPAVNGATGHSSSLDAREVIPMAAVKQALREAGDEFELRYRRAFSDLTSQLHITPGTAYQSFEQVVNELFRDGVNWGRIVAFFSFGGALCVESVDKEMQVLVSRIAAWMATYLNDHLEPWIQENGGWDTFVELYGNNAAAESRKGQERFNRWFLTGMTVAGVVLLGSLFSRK
Starred values were filed as active, the others as inactive; · = no result shown.

SMILES | Bim-Mcl-1 | GLD-1 TGE inh | Mcl1-Noxa inh | Mcl1-Bid inh | MCL1 BIM primary | Bcl-xL primary
CC(C)c1[nH]nc2c1C(c1cccnc1)C(C#N)=C(N)O2 (centres undefined) | -2.0 | 6.5 | 3.1 | 92.3* | 0.1 | 1.7
O=c1oc(-c2ccccc2)nc2sc3c(c12)CCC3 | 0.0 | 4.5 | 59.6* | -24.6 | 28.5 | 10.1
O=[N+]([O-])c1cc(Br)c(O)c(/C=N/Nc2nnnn2-c2cccc3ccccc23)c1 | -1.0 | 6.5 | 33.9 | 66.4* | 19.2 | -4.9
CC(/C=C1\SC(=S)N(NC(=O)c2ccc(C)cc2)C1=O)=C\c1ccccc1 | 0.0 | -2.2 | 6.9 | -8.8 | -3.6 | -6.0
COc1ccc(N(C)S(=O)(=O)c2ccc3c(c2)NC(=O)CO3)c(OC)c1 | · | -7.7 | · | · | 1.9 | -0.2
CN(Cc1ccccc1)C(=O)C1CCN(Cc2ccc(F)cc2)CC1 | -2.0 | 1.4 | 9.0 | 55.1* | 6.9 | 3.9
CN(C)C(CNC(=O)c1ccc(C2SCCS2)cc1)c1ccccc1 (centres undefined) | · | -0.8 | · | · | 0.2 | 1.4
CCN=c1scc(-c2ccco2)n1/N=C/c1ccc(O)cc1 | 3.0 | -2.9 | 9.5 | -15.6 | -3.4 | 1.8
Cc1ccn2c(=O)c(C(=O)NC3CCCCC3C)c(O)nc2c1 (centres undefined) | · | 4.2 | · | · | -1.8 | -3.1
CCOC(=O)C1=C(COC(=O)Cc2ccc(Cl)cc2)NC(=O)NC1C (centres undefined) | · | 4.6 | · | · | -12.5 | -5.1
CC1CCCN(S(=O)(=O)c2ccc3[nH]c4c(c3c2)CCCC4)C1 (centres undefined) | · | 4.8 | · | · | -4.4 | -3.6
CCOc1ccc(C2C(C#N)=C(N)SC(N)=C2C#N)cc1OC | 0.0 | -81.5 | 16.6 | -68.3 | -100.8 | -42.0
CC(=O)Nc1sc(N/N=C\c2ccccc2)nc1-c1cccs1 | -37.0 | 2.3 | 55.4* | -38.4 | -12.6 | 6.2
O=C(NCC(c1ccco1)N1CCCC1)c1ccccc1Sc1ccc(C(F)(F)F)cc1[N+](=O)[O-] (centres undefined) | · | 6.1 | · | · | 4.6 | 5.2
Nc1ccc(C2=Nc3cccc4cccc(c34)N2)cc1 | 3.0 | · | 77.1* | 10.4 | · | ·
COc1ccc(Cn2c(=N)c(C(=O)NC3CCCCC3)cc3c(=O)n4ccccc4nc32)cc1 | · | 1.6 | · | · | -3.4 | 2.5
Cc1cc(NC(=O)C(C)SCC(=O)Nc2nnc(CC(C)C)s2)no1 (centres undefined) | · | -7.3 | · | · | -1.8 | -2.8
CC(C)C1=Nc2cccc3cccc(c23)N1 | -6.0 | -1.1 | 52.6* | -71.0 | 14.9 | 15.4
CCN1C(=O)/C(=C2\SC(=S)N(NC(=O)c3ccccc3O)C2=O)c2ccccc21 | · | 3.2 | 65.4* | -68.7 | 31.2 | 22.6
COc1cccc(/C=N/Nc2nn3cnnc3c3ccccc23)c1 | 17.0 | -0.2 | · | -2.4 | 4.0 | -1.4
COc1ccccc1/C=C/C=C1\Oc2c(ccc(O)c2CN2CCN(CCO)CC2)C1=O | 0.0 | -24.2 | -14.3 | -33.1 | -0.3 | 40.5*
O=C(O)CSc1cc(C(=O)c2cc(F)ccc2O)cn2c(=O)c3c(-c4ccccc4)csc3nc12 | · | -1.3 | 104.2* | 3.2 | 8.5 | 12.3
Cc1cccc([C@@H]2[C@@H]3C(=O)N(Cc4ccccc4)C(=O)[C@@H]3[C@]3(Cc4ccc(Cl)cc4)C(=O)N(c4cccc(Br)c4)C(=O)N23)c1 | · | -2.7 | · | · | -8.7 | -2.6
[S-]C(=Nc1ccc(Cl)cc1)N[n+]1ccccc1 | 0.0 | 4.6 | 14.8 | -75.5 | 4.9 | 6.6
CC(C)[C@H](NS(=O)(=O)c1ccccc1F)C(=O)OCC(=O)Nc1cccc(S(N)(=O)=O)c1 | · | 4.7 | · | · | · | ·
SMILES | Bim-Mcl-1 | GLD-1 TGE inh | Mcl1-Noxa inh | Mcl1-Bid inh | MCL1 BIM primary | Bcl-xL primary
COc1ccc(C(=O)N2c3ccccc3CC2C)cc1OC (centres undefined) | -3.0 | 6.4 | 74.3* | 0.8 | 3.1 | 2.3
CC1=NN(c2ccccc2)C(=O)/C1=C\c1cn(-c2ccccc2)nc1C | -6.0 | 9.0 | -0.9 | 68.2* | -5.7 | 2.0
O=C(CNC(=O)c1ccc(F)cc1)N/N=C/c1cccnc1 | · | -0.4 | · | · | 3.5 | 4.7
CCOC(=O)c1ccccc1NC(=O)c1nc2nccc(C)n2n1 | -1.0 | -4.9 | 9.3 | 78.9* | -3.4 | -7.7
Cc1ccccc1NS(=O)(=O)c1c(C(=O)N2CCCCCC2)c(C)n(C)c1C | · | 4.9 | · | · | 5.9 | 3.0
O=C(COC(=O)c1n[nH]c(=O)c2ccccc12)NC1CCCCC1 | · | 9.7 | · | · | 4.1 | -5.2
CCOC(=O)c1sc(N2C(=O)C(O)=C(C(=O)c3ccco3)C2c2ccc([N+](=O)[O-])cc2)nc1C (centres undefined) | · | -2.5 | · | · | 4.8 | 5.6
COc1ccccc1C(=O)N=c1sc2c(C)ccc(OC)c2n1C | · | 6.1 | -5.5 | -0.3 | -3.2 | 3.1
NC(=S)n1[nH]c(-c2ccc([N+](=O)[O-])cc2)c(N=Nc2ccc(Cl)cc2)c1=O | 0.0 | · | 73.1* | 97.8* | · | ·
Cc1cccc(-c2cc(C(=O)NCCCn3ccnc3)c3ccccc3n2)c1 | -2.0 | · | 4.8 | -27.1 | · | ·
CC(C)CCNC(=O)Cc1csc(-c2ccccc2)n1 | 2.0 | 5.8 | 11.3 | -13.4 | -4.6 | -1.7
Cc1[nH]c2ccccc2c1/C=N\NC(=O)CNc1ccc2c(c1)OCO2 | 1.0 | 5.7 | 55.8* | -15.6 | -3.4 | 7.4
Cc1ccc(/C=C/C(=O)Nc2sc3c(c2C#N)CCCC3)o1 | -4.0 | 2.7 | 51.5* | 13.7 | 5.8 | 5.0
NC(=O)COC(=O)c1c2c(nc3ccccc13)CCC2 | 0.0 | 14.7 | 57.3* | -31.4 | 29.3 | 26.0
COc1cccc(Nc2nc(-c3sc(NC(=O)c4ccccc4)nc3C)cs2)c1 | -5.0 | 1.5 | 19.7 | -42.7 | -11.1 | -0.7
O=C(Cc1ccsc1)Nc1ccccc1F | · | -3.6 | · | · | 6.0 | 6.8
COc1ccc(Cl)cc1C(=O)N1CCN(Cc2ccc3c(c2)OCO3)CC1 | · | 11.1 | · | · | 5.3 | 2.9
CCOC(=O)c1c(-n2c(C)cc(C=O)c2C)sc2c1CCCC2 | -1.0 | 6.1 | 1.9 | -49.8 | -0.5 | -2.7
CCc1nc2ccc(C(=O)NCCc3ccc(OC)c(OC)c3)cc2nc1CC | · | 3.7 | · | · | 0.9 | 3.4
Cc1ccc(-c2cc(C(=O)NCCCn3ccnc3)c3cc(Br)ccc3n2)o1 | 0.0 | 11.8 | 75.9* | 33.7 | 34.0 | 17.0
O=C(NCCc1ccc(O)c(O)c1)C1COc2ccccc2O1 (centres undefined) | · | 6.2 | · | · | 17.3 | 15.8
O=C1NC(c2ccc(Br)cc2)=N/C1=C/c1ccco1 | -4.0 | 0.9 | 26.0 | 33.0 | 11.5 | 12.7
NC(=O)COc1c(-c2ccccc2)oc2ccccc2c1=O | 3.0 | 2.1 | 16.6 | 97.5* | 8.0 | 9.8
CC1OC(OCC2OC(Oc3c(-c4ccc(O)cc4)oc4cc(O)cc(O)c4c3=O)C(O)C(O)C2O)C(O)C(O)C1O (centres undefined) | 0.0 | 6.9 | 54.1* | -7.3 | 14.1 | 5.7

Source: PubChem BioAssay
